Experimental data reported in PubChem BioAssay AID1159580 (chemical genetic matrix, 2015).
The campaign covered roughly 5,500 compounds. About 2,000 (36%) were called active. Roughly 18% stayed inconclusive and do not appear here. Cut-off read from the data, not from the text of the source: active = normalized growth mostly below about 0.91 (no sharp cut-off); inconclusive = no clear call, values can overlap the other calls; inactive = mostly above about 0.92. The list shows a part of the results.

Assay: chemical genetic growth profiling, strain panel (AID 1159580);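 note: tested at 20 µM; growth read once vehicle control cultures reached saturation at 30 °C; 1 = growth at the plate median or of vehicle wells; lower values mean less growth of the strain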
Settings: growth OD

Measured: normalized growth

O=C(O)C1=C[C@@H](O)[C@@H](O)[C@H](O)C1
inactive: S. cerevisiae deletion strains, locus YJR043C, strain POL32, stronger effect = lower value 1.02 | S. cerevisiae deletion strains, locus YJR066W, strain TOR1, stronger effect = lower value 0.928 | S. cerevisiae deletion strains, locus YJR075W, strain HOC1, stronger effect = lower value 1.01 | S. cerevisiae deletion strains, locus YKL009W, strain mrt4, stronger effect = lower value 1 | S. cerevisiae deletion strains, locus YKL068W, stronger effect = lower value 1 | S. cerevisiae deletion strains, locus YKL085W, strain MDH1 (second series), stronger effect = lower value 1.01 | S. cerevisiae deletion strains, locus YKL085W, strain MDH1, stronger effect = lower value 1.01 | S. cerevisiae deletion strains, locus YKL160W, strain elf1, stronger effect = lower value 0.987 | S. cerevisiae deletion strains, locus YKR001C, strain vps1, stronger effect = lower value 1.07 | S. cerevisiae deletion strains, locus YKR026C, strain gcn3, stronger effect = lower value 0.999 | S. cerevisiae deletion strains, locus YKR091W, strain srl3, stronger effect = lower value 0.969 | S. cerevisiae deletion strains, locus YLL001W, strain dnm1, stronger effect = lower value 0.995 | S. cerevisiae deletion strains, locus YLL026W, stronger effect = lower value 0.975 | S. cerevisiae deletion strains, locus YLL041C, strain sdh2, stronger effect = lower value 0.978 | S. cerevisiae deletion strains, locus YLR027C, strain aat2, stronger effect = lower value 0.996 | S. cerevisiae deletion strains, locus YLR039C, strain RIC1, stronger effect = lower value 1.1 | S. cerevisiae deletion strains, locus YLR058C, strain SHM2, stronger effect = lower value 1.01 | S. cerevisiae deletion strains, locus YLR102C, strain apc9, stronger effect = lower value 1.01 | S. cerevisiae deletion strains, locus YLR113W, strain HOG1, stronger effect = lower value 1.01 | S. cerevisiae deletion strains, locus YLR221C, strain rsa3, stronger effect = lower value 0.982 | S. cerevisiae deletion strains, locus YLR258W, strain gsy2, stronger effect = lower value 0.974 | S. cerevisiae deletion strains, locus YLR262C, strain YPT6 (second series), stronger effect = lower value 0.952 | S. cerevisiae deletion strains, locus YLR262C, strain YPT6, stronger effect = lower value 1.13 | S. cerevisiae deletion strains, locus YLR268W, strain sec22, stronger effect = lower value 1.05 | S. cerevisiae deletion strains, locus YLR320W, strain mms22, stronger effect = lower value 0.985 | S. cerevisiae deletion strains, locus YLR330W, strain CHS5, stronger effect = lower value 1.01 | S. cerevisiae deletion strains, locus YLR342W, strain FKS1 (second series), stronger effect = lower value 1.05 | S. cerevisiae deletion strains, locus YLR342W, strain FKS1, stronger effect = lower value 0.985 | S. cerevisiae deletion strains, locus YLR357W, strain rsc2, stronger effect = lower value 0.973 | S. cerevisiae deletion strains, locus YLR370C, strain arc18, stronger effect = lower value 0.994 | S. cerevisiae deletion strains, locus YLR371W, strain rom2, stronger effect = lower value 1.02 | S. cerevisiae deletion strains, locus YLR384C, strain iki3, stronger effect = lower value 0.979 | S. cerevisiae deletion strains, locus YLR418C, strain cdc73, stronger effect = lower value 0.986 | S. cerevisiae deletion strains, locus YML016C, strain PPZ1, stronger effect = lower value 1.02 | S. cerevisiae deletion strains, locus YML032C, strain rad52, stronger effect = lower value 0.993 | S. cerevisiae deletion strains, locus YML120C, strain ndi1, stronger effect = lower value 0.982 | S. cerevisiae deletion strains, locus YML124C, strain tub3, stronger effect = lower value 1 | S. cerevisiae deletion strains, locus YMR058W, strain fet3, stronger effect = lower value 0.973 | S. cerevisiae deletion strains, locus YMR078C, strain ctf18, stronger effect = lower value 1.01 | S. cerevisiae deletion strains, locus YMR125W, strain sto1, stronger effect = lower value 0.968 | S. cerevisiae deletion strains, locus YMR129W, stronger effect = lower value 0.986 | S. cerevisiae deletion strains, locus YMR205C, strain PFK2, stronger effect = lower value 0.984 | S. cerevisiae deletion strains, locus YMR223W, strain ubp8, stronger effect = lower value 0.987 | S. cerevisiae deletion strains, locus YMR231W, strain pep5, stronger effect = lower value 0.967 | S. cerevisiae deletion strains, locus YMR263W, strain SAP30, stronger effect = lower value 1.02 | S. cerevisiae deletion strains, locus YMR307W, strain GAS1, stronger effect = lower value 1.04 | S. cerevisiae deletion strains, locus YNL067W, strain RPL9B, stronger effect = lower value 1.01 | S. cerevisiae deletion strains, locus YNL071W, strain lat1, stronger effect = lower value 0.982 | S. cerevisiae deletion strains, locus YNL183C, strain NPR1, stronger effect = lower value 0.962 | S. cerevisiae deletion strains, locus YNL209W, strain ssb2, stronger effect = lower value 0.983 | S. cerevisiae deletion strains, locus YNL233W, strain BNI4, stronger effect = lower value 1.03 | S. cerevisiae deletion strains, locus YNL248C, strain rpa49, stronger effect = lower value 0.965 | S. cerevisiae deletion strains, locus YNL250W, strain rad50, stronger effect = lower value 1.03 | S. cerevisiae deletion strains, locus YNL271C, strain bni1, stronger effect = lower value 1.01 | S. cerevisiae deletion strains, locus YNL298W, strain CLA4, stronger effect = lower value 1.01 | S. cerevisiae deletion strains, locus YNL307C, strain MCK1, stronger effect = lower value 1.02 | S. cerevisiae deletion strains, locus YNL322C, strain KRE1 (second series), stronger effect = lower value 0.986 | S. cerevisiae deletion strains, locus YNR049C, strain mso1, stronger effect = lower value 0.989 | S. cerevisiae deletion strains, locus YNR052C, strain pop2, stronger effect = lower value 1.01 | S. cerevisiae deletion strains, locus YOL012C, strain htz1 0.985 | S. cerevisiae deletion strains, locus YOL147C, strain pex11, stronger effect = lower value 0.993 | S. cerevisiae deletion strains, locus YOR001W, strain rrp6, stronger effect = lower value 0.993 | S. cerevisiae deletion strains, locus YOR061W, strain CKA2, stronger effect = lower value 1.01 | S. cerevisiae deletion strains, locus YOR069W, strain VPS5, stronger effect = lower value 1.01 | S. cerevisiae deletion strains, locus YOR070C, strain gyp1, stronger effect = lower value 0.996 | S. cerevisiae deletion strains, locus YOR080W, strain dia2, stronger effect = lower value 0.99 | S. cerevisiae deletion strains, locus YOR083W, strain WHI5, stronger effect = lower value 0.982 | S. cerevisiae deletion strains, locus YOR106W, strain vam3, stronger effect = lower value 0.972 | S. cerevisiae deletion strains, locus YOR136W, strain idh2, stronger effect = lower value 1.01 | S. cerevisiae deletion strains, locus YOR144C, strain elg1, stronger effect = lower value 1 | S. cerevisiae deletion strains, locus YOR184W, strain ser1, stronger effect = lower value 1.02 | S. cerevisiae deletion strains, locus YOR231W, strain MKK1, stronger effect = lower value 0.981 | S. cerevisiae deletion strains, locus YOR265W, strain rbl2, stronger effect = lower value 0.977 | S. cerevisiae deletion strains, locus YOR270C, strain vph1, stronger effect = lower value 0.969 | S. cerevisiae deletion strains, locus YOR290C, strain snf2, stronger effect = lower value 0.988 | S. cerevisiae deletion strains, locus YOR316C, strain cot1, stronger effect = lower value 0.996 | S. cerevisiae deletion strains, locus YPL051W, strain arl3, stronger effect = lower value 0.977 | S. cerevisiae deletion strains, locus YPL078C, strain atp4, stronger effect = lower value 0.987 | S. cerevisiae deletion strains, locus YPL106C, strain sse1, stronger effect = lower value 0.973 | S. cerevisiae deletion strains, locus YPL240C, strain hsp82, stronger effect = lower value 0.989 | S. cerevisiae deletion strains, locus YPL241C, strain CIN2, stronger effect = lower value 1.01 | S. cerevisiae deletion strains, locus YPL256C, strain CLN2, stronger effect = lower value 0.978 | S. cerevisiae deletion strains, locus YPR119W, strain clb2, stronger effect = lower value 1 | S. cerevisiae deletion strains, locus YPR141C, strain kar3, stronger effect = lower value 1 | S. cerevisiae deletion strains, locus YPR163C, strain tif3, stronger effect = lower value 0.995 | S. cerevisiae deletion strains, locus YPR167C, strain met16, stronger effect = lower value 0.999 | S. cerevisiae deletion strains, strain wtn01, stronger effect = lower value 1.05 | S. cerevisiae strains, strain wild type, stronger effect = lower value 1.02
